Assay results published in ChEMBL document CHEMBL4513216, “Probing the Open Global Health Chemical Diversity Library for Multistage-Active Starting Points for Next-Generation Antimalarials” (ACS Infect Dis, 2020).
Screen size: about 69,000 compounds; about 8,600 (12%) showed an effect of 50% or more. This is one part of a sample in which strong results are shown more often than they occur.

test system: Plasmodium berghei; assay: Screen against P. berghei liver stage (PbLuc), transformed with Luciferase, at 10uM; assay type: functional, HepG2; conditions: tested at 10 uM

Going from Cc1nn(C)c2cnn(Cc3ccc(C(=O)NCC4CCCO4)o3)c12 (stereo not drawn) to Cc1cc(C)n(CC2CCCCN2CCC(=O)Nc2cc(C)on2)n1 (stereo not drawn), the INHIBITION falls from 17.6% to 12.7%.

First: O=C1CC2(CCSC2)C(=O)N1Cc1coc(-c2cccc(F)c2)n1 (stereo not drawn)
Second: Cc1ccc2c(c1)C(=O)NCC1(CCN(Cc3ccccc3)CC1)O2
The INHIBITION of the first is higher: 3.03% for the first, -6.92% for the second.

Compared with Cc1noc(C)c1CN1CCc2ncc(Cn3cccn3)n2CC1, Cc1nnc(N2CCOC(Cn3cccn3)C2)c(C#N)c1C (stereo not drawn) is lower in INHIBITION: 26% for the first, 17.8% for the second.

Going from Cc1nonc1C(=O)N1CCCC(c2ncncc2-c2ccncc2)C1 (stereo not drawn) to CN1CCCC(c2cccc(CCC(=O)NCc3ccccn3)n2)C1 (stereo not drawn), the INHIBITION falls from 42.1% to 3.91%.

Going from Cc1nc(Nc2cnccn2)cc(C2CCCN2)n1 (stereo not drawn) to Cc1nc(N2CCCOC(Cn3cccn3)C2)c2sccc2n1 (stereo not drawn), the INHIBITION rises from 34.9% to 65.7%.

First: Cc1ccc(CNC(=O)CN2CCOC(Cn3cncn3)C2)s1 (stereo not drawn)
Second: c1nc(N2CCOC(Cn3cncn3)C2)c2sccc2n1 (stereo not drawn)
The INHIBITION of the first is lower: 5.03% for the first, 49.4% for the second.

First: O=C(NCCN1CCCCC1)c1ccoc1
Second: Cc1nc(N2C[C@@H](CN3CCCCC3)[C@@H](CO)C2)c2sccc2n1
The INHIBITION of the first is lower: 16.1% for the first, 46.4% for the second.

First: COc1cc(CNCCc2cc(F)cc3c2OCOC3)cc(OC)c1
Second: CCc1cc(CN(C)Cc2nc(-c3ccc(OC)cc3F)oc2C)on1
The INHIBITION of the first is lower: 26.6% for the first, 39.9% for the second.

First: CCn1cnnc1CNC(=O)N(C)C(C)c1cccs1 (stereo not drawn)
Second: CCn1cnnc1CN(C)Cc1nc(-c2cc(OC)ccc2F)oc1C
The INHIBITION of the first is lower: -41.1% for the first, 50.4% for the second.

Compared with O=C(NCc1cc[nH]n1)N1CCC(Oc2ccccc2Cl)CC1, Cc1cccc(OC2CCN(C(=O)NCc3cc[nH]n3)CC2)c1C is higher in INHIBITION: 50.2% for the first, 88.4% for the second.

Compared with CS(=O)(=O)NC1CCN(C(=O)NCc2cc[nH]n2)CC1, O=C(NCc1cc[nH]n1)N1CCN(c2ccccc2Cl)CC1 is higher in INHIBITION: 8.64% for the first, 39.2% for the second.

Compared with CN1CC(C(=O)N2CCC(Oc3ccccc3Cl)CC2)CC1=O (stereo not drawn), O=C(C1CC(=O)N(C2CC2)C1)N1CCC(Oc2ccccc2Cl)CC1 (stereo not drawn) is lower in INHIBITION: 35.5% for the first, -6.88% for the second.

Going from CNC(=O)CC1CCN(C(=O)NCc2cn3c(C)cccc3n2)CC1 to Cc1cccc2nc(CNC(=O)N3CCC(OCC4CC4)CC3)cn12, the INHIBITION rises from 45.2% to 51.2%.

Going from CCOCC1CCCN(C(=O)NCc2cn3c(C)cccc3n2)C1 (stereo not drawn) to CCOc1ccccc1N1CCN(C(=O)NCc2cc[nH]n2)CC1, the INHIBITION rises from 21.6% to 49.8%.

Going from Cc1cccc(OC2CCN(C(=O)NCCn3ccnc3)CC2)c1C to O=C(C1CC1)N1CCC(Oc2ccccc2Cl)CC1, the INHIBITION rises from -4.13% to 88.1%.

Compared with Cc1ccc(C(=O)N2CCO[C@H]3[C@@H](OCc4ccccn4)CC[C@@H]32)o1, Cc1occc1C(=O)N1C[C@H](Oc2ccccn2)[C@H]2OCCC[C@H]21 is higher in INHIBITION: 3.47% for the first, 34.9% for the second.

Going from Cc1ccc(CNC(=O)N(C)Cc2cnn(C)c2)s1 to Cc1c(C(C)NC(=O)Nc2ccccc2F)cnn1C (stereo not drawn), the INHIBITION rises from 25.5% to 61.9%.

First: COC(=O)c1cc(C2CC2)nc2c(Cl)cnn12
Second: CCCC(=O)N1CCC(c2cc[nH]n2)C1 (stereo not drawn)
The INHIBITION of the first is higher: 20.9% for the first, 17.4% for the second.

First: Cc1c(C(C)NC(=O)Nc2ccc(F)cc2F)cnn1C (stereo not drawn)
Second: Cc1c(C(C)NC(=O)Nc2ccc(F)c(F)c2)cnn1C (stereo not drawn)
The INHIBITION of the first is higher: 44.3% for the first, 6.26% for the second.

Compared with Cc1ccccc1CSc1ncccc1C(=O)N(C)C, Cc1ccccc1CSc1nc(N)cc(N2C[C@H](O)[C@@H](N(C)C)C2)n1 is higher in INHIBITION: -13.2% for the first, 58.2% for the second.

First: Cc1cncc(CN2CC[C@@](O)(CNC(=O)c3c[nH]cn3)[C@H](O)C2)c1
Second: O=C(NC[C@]1(O)CN(Cc2ccc(F)cc2)C[C@H]1O)c1ccccn1
The INHIBITION of the first is higher: 32.7% for the first, 18.9% for the second.

Going from c1cnn(CC2CN(c3ncnc4[nH]ccc34)CCO2)c1 (stereo not drawn) to Cc1cnn(CC2CN(c3ncnc4[nH]ccc34)CCO2)c1 (stereo not drawn), the INHIBITION rises from 13.3% to 19.4%.

Going from c1cnn(CC2CN(c3ncnc4c3CCC4)CCO2)c1 (stereo not drawn) to c1nc2c(c(N3CCOC(Cn4cncn4)C3)n1)CCC2 (stereo not drawn), the INHIBITION falls from -7.17% to -26.9%.

Going from Cc1cnn(CC2CN(c3ncnc4c3CCC4)CCO2)c1 (stereo not drawn) to Cc1cnn(CC2CN(c3ncnc4ccsc34)CCO2)c1 (stereo not drawn), the INHIBITION rises from 63% to 83.7%.

First: c1ccc2c(N3CCOC(Cn4cccn4)C3)ncnc2c1 (stereo not drawn)
Second: Cc1cnn(CC2CN(c3ncnc4ccccc34)CCO2)c1 (stereo not drawn)
The INHIBITION of the first is lower: 4.48% for the first, 64.4% for the second.

First: c1cnn(CC2CN(c3ncnc4ccsc34)CCO2)c1 (stereo not drawn)
Second: c1cnn(CC2CN(c3ncnc4sccc34)CCO2)c1 (stereo not drawn)
The INHIBITION of the first is higher: 62.4% for the first, 45% for the second.

Going from O=C1CN(C(=O)C2CN(c3cccc(Cl)c3)CCO2)CCN1 (stereo not drawn) to Cc1cccc(N2CCC3(CCCN(C(=O)Cc4cccnc4)C3)C2)n1 (stereo not drawn), the INHIBITION rises from 3.46% to 17.5%.

Going from Cn1cnc2cc(C(=O)NS(=O)(=O)c3ccccc3Cl)ccc21 to O=C(NCCc1cnccn1)c1ccc(S(=O)(=O)NC2CCC2)cc1, the INHIBITION rises from -32.1% to 40.3%.

Going from COc1ccc(-n2ccc(C(=O)N(C)C(C)C3(C)CC3)n2)cc1 (stereo not drawn) to COc1ccc(CCNC(=O)NCC(O)c2cccc(F)c2)cc1 (stereo not drawn), the INHIBITION falls from 29.1% to 12.7%.

Compared with Cc1cccc(CN2CCC(N(C)Cc3nnc(C4CC4)n3C)C2)c1 (stereo not drawn), CCn1c(C)nnc1CN(C)C1CCN(CC2CCC2)C1 (stereo not drawn) is lower in INHIBITION: 38.5% for the first, -4.16% for the second.

First: CC(C)c1sc(Br)nc1C(=O)NCc1ccncc1
Second: Fc1cccc2ncnc(NCCCc3ccncc3)c12
The INHIBITION of the first is lower: 45.3% for the first, 73% for the second.

Compared with CC(C)N1CC[C@@H]2[C@H](COCC3CC3)CN(C)C(=O)[C@@H]2CC1, CN1CCC(N(Cc2ccncc2)C(=O)COCC2CCCCO2)CC1 (stereo not drawn) is higher in INHIBITION: 10.5% for the first, 17.2% for the second.

Compared with Cc1cnn(CC2CN(c3cnc4ccccc4n3)CCO2)c1 (stereo not drawn), c1cc(CN2CCOC(Cn3cccn3)C2)c2c(c1)OCCO2 (stereo not drawn) is higher in INHIBITION: 16.2% for the first, 25.1% for the second.

Compared with COC1[C@@H]2CC[C@H]1CN(c1nc(C)nc3ccsc13)C2 (stereo partly drawn), Cc1nc(N2C[C@H]3CNC[C@H]3C2)c2sccc2n1 is higher in INHIBITION: 43% for the first, 55.6% for the second.

First: CN(C)CC1CN(c2ncnc3ccsc23)CCO1 (stereo not drawn)
Second: CCN(C)c1ncnc2c1CCN(Cc1ccsc1)CC2
The INHIBITION of the first is higher: 30.8% for the first, -14.1% for the second.

Compared with Cc1csc(N2CCN(C(=O)c3ccc(C)s3)CC2)n1, Cc1nc(N2CCN(C(=O)c3ccccn3)CC2)c2c(n1)c(C)nn2C is higher in INHIBITION: 2.3% for the first, 12.6% for the second.

Going from CN(Cc1cccs1)S(=O)(=O)c1ccc(C(F)(F)F)nc1 to CS(=O)(=O)NCCNc1ncnc2cccc(F)c12, the INHIBITION falls from 35.1% to 24.9%.

Compared with Cc1[nH]c2cc(C3CCCCN3C(=O)C3CC3)nn2c(=O)c1C (stereo not drawn), CCc1cnc(CN(C(C)=O)C2CCN(CC(=O)N3CCCC3)C2)o1 (stereo not drawn) is higher in INHIBITION: -3.02% for the first, 30.6% for the second.

Going from Cn1ccnc1CN1CCN(CC(O)c2ccc(F)cc2)CC1 (stereo not drawn) to CSc1nccc(N2CCC3(CCCN(Cc4ccc(F)cc4)C3)C2)n1 (stereo not drawn), the INHIBITION rises from -18% to 85.2%.

First: Cc1ncsc1CN1CCOC(C)(C(N)=O)C1 (stereo not drawn)
Second: COc1nn(C)cc1C(=O)NCC1(O)CCOCC1
The INHIBITION of the first is lower: 15.5% for the first, 15.7% for the second.

Going from O=C(NC1CC1)C1CCN(c2cccc(C(F)(F)F)n2)CC1 to O=C(NC1CCN(c2cccc(C(F)(F)F)n2)CC1)C1CC1, the INHIBITION falls from 86.8% to 29%.

Going from O=C(NC1CC1)C1CCCN(c2cccc(C(F)(F)F)n2)C1 (stereo not drawn) to Cc1ccccc1CSc1nc(N)cc(N2CCCC(O)C2)n1 (stereo not drawn), the INHIBITION rises from -28.8% to 15.2%.

Going from CCN1CCCC1CNC(=O)Cc1c(-c2ccc(Cl)cc2)n[nH]c1C (stereo not drawn) to CCNC(=O)N1CCC(OC)c2ccccc2N(CC(=O)NC)C(=O)C1 (stereo not drawn), the INHIBITION rises from 14.4% to 35.1%.

Going from Cc1ccccc1CSc1nc(N)cc(N2CC[C@@H](O)C2)n1 to CSc1nccc(N2CCC3(CCCN(Cc4cccc(C)c4)C3)C2)n1 (stereo not drawn), the INHIBITION rises from 42.1% to 69.9%.

Going from CC(C)(C)C(=O)NCCCn1cncn1 to CCN(CCCNc1ncnc2cc(F)c(F)cc12)S(C)(=O)=O, the INHIBITION rises from -21.9% to -4.93%.

First: COC(=O)c1cc2c(OC)c(C)c(OC)cc2[nH]1
Second: COc1ccc(OC)c(-c2nc(CN(C)Cc3nncn3C)c(C)o2)c1
The INHIBITION of the first is lower: -1.45% for the first, 57.8% for the second.

Going from COc1ccc(OC)c(-c2nc(CN(C)Cc3nonc3C)c(C)o2)c1 to COc1ccc(-c2nc(CN(C)Cc3nncn3C)c(C)o2)c(C)c1C, the INHIBITION falls from -28% to -29.1%.

Going from COCc1ncn(Cc2nc(-c3ccc(OC)cc3F)oc2C)n1 to CN(C)CCCNc1ncnc2cccc(F)c12, the INHIBITION rises from 8.86% to 41.8%.

Going from CCC(C)C(=O)N(C)Cc1cc(F)ccc1N1CCC(OC)CC1 (stereo not drawn) to C[C@@H](N)C(=O)N1CC2(CCNCC2)c2cc(Cl)ccc21, the INHIBITION falls from 33.7% to 33.4%.

Going from COCCNC(=O)CN(C)CCn1nc2ccccn2c1=O to CC1CCN(C(=O)c2cc(NC(=O)c3ccccc3)n(C)n2)CC1, the INHIBITION rises from 23.8% to 26.4%.

Going from C=C(Cl)CN(C)C1CCN(CCc2ccccn2)CC1 to CSc1nccc(N2CCC3(CCCN(CCc4ccccc4)C3)C2)n1 (stereo not drawn), the INHIBITION rises from 35.9% to 85.2%.

Going from CSc1nccc(N2CCN(C)C3(CCNC(=O)CC3)C2)n1 (stereo not drawn) to CCN1CCC2(CCC1=O)CN(c1ccnc(SC)n1)CCN2C (stereo not drawn), the INHIBITION rises from -17.7% to 8.57%.

Going from Fc1ccc(CN2CCCC3(CCN(Cc4ncc[nH]4)C3)C2)cc1F (stereo not drawn) to CSc1nccc(N2CCC3(CCCN(CC4CC4)C3)C2)n1 (stereo not drawn), the INHIBITION falls from 26% to -21.9%.

Compared with CCO[C@H]1CO[C@@]2(CCCN(S(=O)(=O)c3cccnc3)C2)C1, CN(C)CCN1CCOCC2(C1)CN(Cc1ccco1)CCO2 (stereo not drawn) is lower in INHIBITION: 34.6% for the first, 26.7% for the second.

Going from CCOC[C@]12COC[C@H]1CN(Cc1ccc3c(c1)OCO3)C2 to CN(C)C(=O)N1C[C@H]2CC[C@@H](C1)N(C(=O)c1c(Cl)cccc1Cl)C2, the INHIBITION falls from 38.5% to 12.1%.

First: Cc1ccc(C(O)CNC(=O)Nc2cc(C)nn2C)cc1 (stereo not drawn)
Second: CSCCCNc1ncnc2cccc(F)c12
The INHIBITION of the first is lower: -11.735% for the first, 56.7% for the second.

Work on CCS(=O)(=O)NCCCNc1ncnc2cc(F)c(F)cc12 yielded an INHIBITION of -30.5%.
